# Shown are actives, neighbours in structure and some others; about 19% of the full set was active somewhere.
# HT1080 IDH1KD tx = qHTS for induction of synthetic lethality in tumor cells producing 2HG: qHTS for the HT-1080-IDH1KD cell line | HT-1080 IDH1 knockdown viability, ATP luminescence, 48 h | Potency, µM (series often up to 46.1 µM), for inactives: at the highest dose activity, negative = toxicity, most hits filed as cytotoxic | 360,000 compounds, 2% hits;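 note: potency is the fitted concentration of half-maximal effect; 0% = DMSO wells and -100% = cell-free medium wells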
#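 Luminescent ATP read-out (CellTiter-Glo, 10 min at room temperature) after 48 h compound exposure at 37 °C gave viability of IDH1-knockdown HT-1080 cells. Activity was normalised to DMSO and cell-free wells, then fitted as concentration-response curves.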
# TDP1 cell noCPT = qHTS for Inhibitors of human tyrosyl-DNA phosphodiesterase 1 (TDP1): qHTS in cells in absence of CPT; DT40 Tdp1-/- hTDP1 cells, no CPT, ATP luminescence, 48 h; Potency, µM (series often up to 46.2 µM), without a hit: top-dose activity change, negative = growth inhibition, most hits filed as inhibitors; 420,000 compounds, 15% hits; AID 686978, 2013; note: potency is the fitted concentration of half-maximal effect; nearly all actives have a fitted effect of over 55% in size
#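 Stably hTDP1-transfected Tdp1-null chicken DT40 cells were treated with library compounds minus camptothecin and grown for at least 48 hr at 37 °C, after which cellular ATP was quantified by luminescence.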
# IL1B secr inh = qHTS for Inhibitors of Inflammasome Signaling: IL-1-beta AlphaLISA Primary Screen; THP-1 LPS/ATP IL-1B secretion, AlphaLISA, 16 h; active compounds read low; activity change, % at 57.5 µM; 360,000 compounds, 4.7% hits; AID 743279, 2014; in the data active = activity change below about -50%; inconclusive = mostly about -30% to -49%
#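 Secreted IL-1B measured by AlphaLISA bead assay after 16 h compound exposure of THP-1 cells; compounds (final up to 57.5 uM) added 1 h before LPS (250 ng/mL) and ATP (1.25 mM) stimulation; lower signal means less secretion.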
# HT1080-NT tox = qHTS for induction of synthetic lethality in tumor cells producing 2HG: qHTS for the HT-1080-NT fibrosarcoma cell line; HT-1080-NT fibrosarcoma viability, CellTiter-Glo ATP luminescence, 48 h; Potency, µM (top dose mostly 46.1 µM), without a hit: at the highest dose activity, negative = less viability, hits mostly cytotoxic; 360,000 compounds, 1.6% hits; AID 686970, 2013;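 note: NT is the 2HG producing partner of a matched IDH1 knockdown line; potency is the fitted concentration of half-maximal effect; 0% = DMSO-treated cells and -100% = media-only wells without cells; nearly all actives have a fitted effect of over 55% in size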
#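 Luminescent CellTiter-Glo readout after 48 hours of compound exposure at 37 degrees C defined viability of HT-1080-NT cells. Activity was normalized to DMSO wells and cell-free media wells; concentration-response curves were fitted and assigned curve classes.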
# DT40 TDP1 CPT = qHTS for Inhibitors of human tyrosyl-DNA phosphodiesterase 1 (TDP1): qHTS in cells in presence of CPT; 420,000 compounds, 12% hits; Potency, µM (series often up to 46.2 µM), for inactives: at the top dose activity change, negative = growth inhibition, hits mostly inhibitors; chicken DT40 Tdp1-/-;hTDP1 cells + 20 nM CPT, ATP luminescence, 48 h; note: potency is the fitted concentration of half-maximal effect; nearly all actives have a fitted effect of over 55% in size
#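 Cell growth measured by CellTiter-Glo luminescence after a minimum 48 h, 37 C compound exposure with 20 nM CPT in Tdp1-knockout DT40 cells stably expressing hTDP1, seeded 400/well; qHTS titration format.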
# Active calls of the source: *; ? = inconclusive; . = not tested or not shown. Unless noted, calls come from the whole dose curve; as a rule, active = well fitted curve in the direction sought with a large enough effect; inconclusive = small, poorly fitted or top-dose-only effect, or another doubt; inactive = no such curve, though single readings can be large; an effect the other way counts as inactive or inconclusive. Unless noted, % is set by controls: 0 for no effect and ±100 for the full control effect.
SMILES,HT1080 IDH1KD tx,TDP1 cell noCPT,IL1B secr inh,HT1080-NT tox,DT40 TDP1 CPT
CCOc1ccc(S(=O)(=O)N2CCN(c3ccccc3)CC2)cc1C(N)=O,.,-4%,.,.,3%
COc1cccc(-c2cnc3c(NC=O)cc(-c4ccoc4)cn23)c1,-9%,15µM*,61,-10%,13µM*
O=c1c[n+]([O-])c2ccccc2n1OCc1c(F)cccc1F,?,21µM*,8,?,13µM*
O=C(O)c1ccc2c(c1)S(=O)(=O)c1ccccc1C2=O,-1%,-4%,8,1%,4%
COCCn1c(=NC(=O)c2nc3ccccc3s2)sc2cc(S(C)(=O)=O)ccc21,-16%,?,50,-12%,?
C[C@H](O)[C@@H]1C(=O)N2CCc3ccc(N4CCOCC4)cc3[C@@H]2C[C@@H]1N(C)C(=O)Nc1ccccc1,4%,-9%,-7,1%,-16%
CCOC(=O)C1=C(COC(=O)COc2ccc(C(C)=O)cc2)NC(=O)NC1C (configuration not stated),11%,-22%,24,13%,-17%
COc1ccc(N2C(=O)CC(Sc3nnc(-c4ccccc4)o3)C2=O)cc1 (configuration not stated),-1%,2.9µM*,-29,-1%,2.9µM*
Cc1nc(Nc2ccccc2)[nH]c(=O)c1CCC(C)C,8%,?,23,9%,7.3µM*
COc1cc(NC(=O)CC2C(=O)N(c3cccc(C)c3)C(=O)N2Cc2ccc(F)cc2)cc(OC)c1 (configuration not stated),.,21µM*,.,.,?
NC(=O)C1CCCN1 (configuration not stated),14%,-9%,26,17%,8%
CCCOc1ccccc1C(=O)N1CCC(c2nc3ccccc3s2)CC1,.,10µM*,.,.,23µM*
COc1ccc(Br)cc1C(=O)Nc1ccccc1N1CCCC1,-4%,?,-2,?,?
CC1=NOC(=O)/C1=C\c1ccc(-c2cc(Cl)ccc2Cl)o1,-23%,?,-55*,-21%,?
C=C(CO)C1Cc2cc(C(C)=O)ccc2O1 (configuration not stated),0%,-12%,18,1%,-9%
COc1ccc(N(CC(=O)NCCC2=CCCCC2)S(=O)(=O)c2c(C)[nH]c(=O)[nH]c2=O)cc1,6%,-5%,-5,0%,-7%
O=C1CCCC(=O)C1=C1SCCCS1,-4%,-5%,10,-1%,?
COC(=O)c1ncccc1SC,0%,-20%,-1,0%,-13%
CCOc1ccc(-c2c(C#N)c(N)nc3c2c(=O)n(C)c(=O)n3C)cc1OC,2%,-16%,9,3%,-16%
COc1ccc(/C=N/NC(=O)c2ccco2)cc1Cn1nc(C)c([N+](=O)[O-])c1C,-5%,18µM*,20,-5%,?
Cc1ccc(/C=N/NC(=O)c2ccccc2OCc2cccc(Br)c2)o1,-2%,7.3µM*,-99*,-30%,6.5µM*
O=C(COc1ccc(F)cc1)NCc1ccc2c(c1)CCN2C(=O)c1ccccc1,.,6%,.,.,10%
N=C(N)SCCN,-1%,15µM*,21,12%,23µM*
CCN(CC)CCCN(C(=O)c1ccccc1F)c1nc(-c2ccc(OC)cc2)cs1,?,?,-65*,18µM*,?
Cc1nc2c(OCc3ccc(C(F)(F)F)cc3)cccn2c1N(C)CC1CC1,?,23µM*,-19,6.5µM*,?
SMILES,HT1080 IDH1KD tx,TDP1 cell noCPT,IL1B secr inh,HT1080-NT tox,DT40 TDP1 CPT
Cc1ccc2c(c1)S/C(=C/c1ccc[n+](CCO)c1)N2C,?,1.2µM*,-26,-17%,0.65µM*
O=S1c2ccccc2Oc2ccccc21,3%,-12%,4,-2%,13%
NC(=O)c1sc2nc(-c3cccnc3)ccc2c1N,2%,?,-67*,11%,?
CC(C)NC1CCC(Nc2ccnc3cc(Cl)ccc23)CC1 (configuration not stated),?,9.2µM*,-93*,-9%,6.5µM*
Cc1c(C)n(Cc2ccccc2)c2ncnc(N)c12,-14%,23µM*,-6,-7%,15µM*
O=C(COC(=O)c1cnccn1)c1ccc(Cl)cc1,10%,-10%,0,-2%,12%
COc1ccc(-c2nc(CCNC(=O)c3cccs3)cs2)cc1OC,.,21µM*,.,.,?
Cc1ccc(S(=O)(=O)N(C(=O)c2ccncc2)c2ccc(OC(=O)c3ccncc3)cc2)cc1,-3%,?,?,-4%,?
Cc1ccc2nsnc2c1NC(=O)COc1ccccc1F,7%,-3%,-14,17%,14%
Clc1ccc(Cn2cc3c(n2)-c2cc4ccccc4n2C3)cc1,.,13µM*,.,.,?
N#C/C(=C/c1cccc([N+](=O)[O-])c1)C(=O)Nc1ccccc1O,-2%,?,-7,-2%,3.7µM*
COc1cc(C2C3=C(COC3=O)Oc3cc4c(cc32)OCO4)cc(OC)c1OC (configuration not stated),?,0.15µM*,29,0.1µM*,0.18µM*
CC1=C(C(=O)OCCOC(C)C)C(c2cc3c(cc2Br)OCO3)CC(=O)N1 (configuration not stated),6%,?,27,3%,16µM*

# Assay outcomes: PubChem, National Center for Advancing Translational Sciences (NCATS)
